Results filed as inconclusive are left out. A call without a number means that no potency is given here. The source holds several records for some structures; these can differ, active in one and inactive in another. Activity calls are given as the source filed them. Calls follow the shape of the dose curve; as a rule, active = well fitted activation curve with a large enough effect in the repeat runs; inconclusive = weak or mixed curves, or effect the other way; inactive = no such curve, though single readings can be large or run the other way.
assay: qHTS assay to identify small molecule agonists of the retinoic acid receptor (RAR) signaling pathway (AID 1159553); details: C3RL4 RARE luciferase reporter, agonist, 6 h; series mostly up to 73.3 µM
Excerpt: National Center for Advancing Translational Sciences [NCATS] NIH Chemical Genomics Center [NCGC] U.S. Environmental Protection Agency [EPA] National Institutes of Environmental Health Sciences [NIEHS] National Toxicology Program [NTP] Assay overview: All-trans Retinoic acid (atRA) is the potent natural metabolite of retinol and plays an important role in normal embryonic development and maintenance of cellular phenotype in adult animals. atRA is the activating ligand for the retinoic acid receptors (RARs) which form heterodimers with retinoid X receptors (RXRs) on the retinoic acid response element (RARE). Through activation of the RAR/RXRs nuclear receptors, atRA regulates the transcription of a large number of protein-coding genes and regulatory RNAs. Intracellular levels of atRA are controlled by the retinol signaling pathway (RSP) that regulates the biosynthesis and catabolism of atRA to maintain physiological levels. Chemicals that interfere with the RSP can cause abnormal intracellular levels of atRA and therefore are potential developmental toxicants. To assess compounds for the potential adverse effect on embryonic development through interfering with retinol signaling, a cell-based RARE luciferase reporter gene assay was used. C3RL4 cell line (OARSA/CFSAN/FDA, Laurel, MD) was used to screen Tox21 10K compound library for identifying activators of the RSP.
Assay Protocol Summary: C3RL4 cells were seeded at 1,000/well in 5 uL of assay medium into white solid 1,536-well tissue culture plates (Greiner Bio-One North America Inc. Monroe, NC) using a Multidrop Combi (Thermo Scientific, Waltham, MA) dispenser. After incubation at 37 C and 5% CO2 for an overnight, 23 nL of compounds dissolved in DMSO, positive control or DMSO only were transferred by a Pintool station (Kalypsys, San Diego, CA). After 6 hr incubation at 37 C and 5% CO2, 5 uL of Amplite Luciferase reagent (AAT Bioquest Inc. Sunnyvale, CA) was added to each assay plate using a Flying Reagent Dispenser (FRD) (Aurora Discovery, San Diego, CA). Luminescence was quantified on a ViewLux plate reader (PerkinElmer, Waltham, MA) after 30 min incubation at room temperature.
Potency is read from the fitted curve at half-maximal effect.

| SMILES | Potency |
| --- | --- |
| FC1(F)C(F)(F)C(F)(F)C2(F)C(F)(F)C(F)(F)C(F)(F)C(F)(F)C2(F)C1(F)F (stereo not given) | inactive |
| N=C(N)c1ccc(OCCCOc2ccc(C(=N)N)cc2)cc1 | inactive |
| CO[C@]12C[C@@H](COC(=O)c3cncc(Br)c3)CN(C)[C@@H]1Cc1cn(C)c3cccc2c13 | inactive |
| N=c1nc(N2CCCCC2)cc(N)n1O | inactive |
| CC(=O)OCC(CCn1cnc2cnc(N)nc21)COC(C)=O | inactive |
| FC(F)OC(Cl)C(F)(F)F (stereo not given) | inactive |
| CCN(CC)CCNC(=O)c1cc(S(C)(=O)=O)ccc1OC | inactive |
| CO[Si](CCCOCC1CO1)(OC)OC (stereo not given) | inactive |
| C=COCC1CCC(CO)CC1 (stereo not given) | inactive |
| Cc1cc(O)cc2c1O[C@](C)(CCC[C@H](C)CCC[C@H](C)CCCC(C)C)CC2 | inactive |
| COC(=O)[C@@H](N)Cc1ccc(O)c(O)c1 | inactive |
| CN1C(=O)N(C)C(O)C1O (stereo not given) | inactive |
| COC(=O)C1=C(C)NC(C)=C(C(=O)OC)C1c1ccccc1[N+](=O)[O-] | 24.4 µM (active) and inactive |
| NCCc1cnc[nH]1 | inactive |
| CC(C)(O)C#CC(C)(C)O | inactive |
| CC(=O)Nc1c(I)cc(I)c(C(=O)O)c1I | inactive |
| Cn1cc(S(C)=O)c(=O)c2ccc(F)cc21 (stereo not given) | inactive |
| O=c1cc(CO)occ1O | inactive |
| CN(C)CCCNCCCN(C)C | inactive |
| c1cnc(N2CCN(Cc3ccc4c(c3)OCO4)CC2)nc1 | inactive |

| SMILES | Potency |
| --- | --- |
| CC(=O)Nc1ccc(S(N)(=O)=O)cc1 | inactive |
| CCN(CC)CCOCCOC(=O)C1(c2ccccc2)CCCC1 | inactive |
| CCCCCCCCCCCC | inactive |
| COC(=O)CC(C)=O | inactive |
| CC(C)NCCCC1(C(N)=O)c2ccccc2-c2ccccc21 | inactive |
| c1ccc(CC2=NCCN2)cc1 | inactive |
| OC1CCCCC1c1ccccc1 (stereo not given) | inactive |
| C/C=C(\C)C#N | inactive |
| CCO/C([O-])=N/c1c[n+](N2CCOCC2)no1 | inactive |
| CC(C)NCC(O)c1ccc(NS(C)(=O)=O)cc1 (stereo not given) | inactive |
| N[C@H](C(=O)O)c1ccc(O)cc1 | inactive |
| CC(=O)CC(C)C | inactive |
| N=C(N)c1ccccc1 | inactive |
| CCCCCOC(=O)CCCCC | inactive |
| CCCCCCOC(=O)CCCCC(=O)OCCCCCC | inactive |
| CCCCC/C=C\CCC=O | inactive |
| O=C(O)Cc1ccc(CCNS(=O)(=O)c2ccc(Cl)cc2)cc1 | inactive |
| NC(=O)COCCN1CCN(C(c2ccccc2)c2ccc(Cl)cc2)CC1 (stereo not given) | inactive |
| CC(C)=CCCC(C)CC(=O)O (stereo not given) | inactive |
| CCOC(C)(C)C | inactive |

Reference: PubChem BioAssay (Tox21)
